In the library only some 21% were active in any assay of this set; here they are far more common.
MRP reversal: reversal of MRP1-mediated doxorubicin resistance, primary screen, H69AR cells, doxorubicin co-treatment; H69AR cells + 2 uM doxorubicin, CellTiter-Glo, 72 h; differential viability (reversal), % at 10 µM; actives 0.04% (n = 85,000);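 active means viability drop by adding the cancer drug above about 55%, with treated viability meeting a 40% cutoff, limit read from the data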;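 further: viability without doxorubicin minus viability with 2 µM doxorubicin for each compound; larger differential means the compound sensitizes cells more to doxorubicin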
CYP2C9 activ: human CYP2C9 activators, primary screen, biochemical, luminescence; Cytochrome P450 2C9 (Homo sapiens), P11712; recombinant CYP2C9, luciferin-H conversion; stronger effect = higher value; factor 1 = untreated enzyme, 0 = blocked; activation factor at 5 µM; actives 1.4% (n = 96,000);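 active means activation factor of 2 or more for CYP2C9 at a 5 µM dose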;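 further: 0 = sulfaphenazole-blocked wells and 1 = vehicle-only wells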
Target sequence (P11712 whole entry, looked up): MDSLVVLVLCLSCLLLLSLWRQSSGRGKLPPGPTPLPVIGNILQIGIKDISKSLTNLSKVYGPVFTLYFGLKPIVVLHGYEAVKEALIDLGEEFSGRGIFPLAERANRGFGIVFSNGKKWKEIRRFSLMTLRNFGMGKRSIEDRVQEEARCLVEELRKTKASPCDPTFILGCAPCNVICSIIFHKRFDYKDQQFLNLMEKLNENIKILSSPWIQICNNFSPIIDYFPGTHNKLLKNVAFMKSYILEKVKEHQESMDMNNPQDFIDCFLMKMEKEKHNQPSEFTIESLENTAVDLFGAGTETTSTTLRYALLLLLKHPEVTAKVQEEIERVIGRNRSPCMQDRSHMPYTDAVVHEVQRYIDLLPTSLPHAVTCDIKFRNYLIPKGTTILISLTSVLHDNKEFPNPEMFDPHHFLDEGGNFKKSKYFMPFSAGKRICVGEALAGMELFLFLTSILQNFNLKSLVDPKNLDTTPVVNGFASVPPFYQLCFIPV
MRP1 act: H69AR viability gain despite doxorubicin, primary screen, MRP-1 activator project, H69AR cells, CellTiter-Glo; viability rescue; viability increase, % at 10 µM; actives 0.61% (n = 140,000);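 active means viability gain under doxorubicin at or above a set limit, the compound median plus 3 SD, cut at about 4.7% in these data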;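 further: MRP-1 overexpressing cells given doxorubicin 25 µM after compound pretreatment; 18-22 h compound pretreatment then 72 h with doxorubicin before readout; 0% = doxorubicin-only wells and 100% = vehicle-treated cells without doxorubicin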
CYP2C19 inh: blockers of cytochrome P450 2C19 activity – biochemical, luminescence, ADME assay, primary screen. P33261. CYP2C19 Supersomes, luciferin-H EGE luminescence, 30 min. inhibition, % at 5 µM. actives 21% (n = 96,000). AID 778, 2007;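 active means CYP2C19 inhibition above a set limit at 5 µM in the primary screen, cut at about 50% in these data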;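 further: plate controls were negative control wells for no effect and 2.5 mM tranylcypromine positive control for full effect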
CYP2C9 inh: blockers of cytochrome P450 2C9 activity – biochemical, luminescence, ADME assay, primary screen | actives 20% (n = 96,000) | inhibition, % at 5 µM | P11712 | AID 777, 2007 | CYP2C9 Supersomes, luciferin-H conversion;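 active means blocking of liver enzyme CYP2C9 beyond about 50% at 5 µM, limit read from the data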
CYP2C19 activ: human CYP2C19 activators, primary screen, biochemical, luminescence; activation factor at 5 µM; Cytochrome P450 2C19 (Homo sapiens), P33261; recombinant CYP2C19, luciferin-H EGE luminescence; stronger effect = higher value; 0 = fully inhibited enzyme, 1 = untreated enzyme; 96,000 tested, under 10 active; AID 1025, 2008;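 active means activation factor of at least 2 at 5 µM in the primary screen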;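 further: 0 = wells with 2.5 mM tranylcypromine and 1 = vehicle-only wells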
Numbers without * were called inactive; x = no result given.

SMILES | MRP reversal | CYP2C9 activ | MRP1 act | CYP2C19 inh | CYP2C9 inh | CYP2C19 activ
O=C(CSc1nc2c(c(=O)n1-c1ccc(Cl)cc1)SCC2)Nc1ccc2c(c1)OCCO2 | 13 | 0.7 | 0 | 35 | 26 | 0.7
Cc1ccccc1N=C(NOCc1ccc(Cl)cc1Cl)c1nonc1N | 0 | 0.3 | 1 | 44 | 70* | 0.6
O=C1OCc2cc(NC(=O)C3COc4ccccc4O3)ccc21 (stereo unspecified) | -17 | x | 0 | x | x | x
COc1ccc(OCC(=O)Sc2ccc(C)cc2)cc1 | -2 | 0.7 | -1 | 68* | 30 | 0.3
O=C(Nc1ccc(Cl)cc1C(=O)NCC1CCCO1)c1ccc(Cl)cc1Cl (stereo unspecified) | x | x | -1 | x | x | x
O=C(Nc1ccc(Cc2ccncc2)cc1)C1CCC(N2C(=O)C3C4C=CC(C5CC45)C3C2=O)CC1 (stereo unspecified) | -9 | 0.3 | -2 | 40 | 74* | 0.6
O=S(=O)(Nc1ccc(Oc2ncccn2)c(Cl)c1)c1ccc(Cl)cc1 | 6 | 0 | -1 | 99* | 99* | 0
NC(=O)c1c(NC(=O)c2cccs2)sc2c1CCCCCC2 | 4 | 0.2 | 1 | 84* | 85* | 0.2
CCN(CC)C(=O)c1ccc2c(c1)nnn2C | x | x | 0 | x | x | x
COC(=O)c1c(-c2cccs2)csc1NC(=O)c1cccnc1 | -7 | 0 | -2 | 100* | 100* | 0
CC(=O)c1cc2c(cc1NC(=O)CN1CCN(C(=O)c3ccco3)CC1)OCO2 | 1 | x | x | x | x | x
C=CCc1ccc(OCCOc2cccc3ccc(C)nc23)c(OC)c1 | x | 2.1* | -2 | 36 | -107 | 0.6
Clc1ccc(-c2nnc3sc(-c4ccc(Br)o4)nn23)cc1 | 7 | 0.8 | 2 | 33 | 15 | 0.7
CCn1c(CNc2ccc(Cl)cc2)nnc1SCC(=O)NCc1ccccc1 | 7 | 0.4 | -2 | 67* | 55* | 0.3
CCOC(=O)c1[nH]c(C)c(C(=O)NCCN2CCOCC2)c1C | -22 | 1.2 | -1 | -16 | -17 | 1.2
CNC(=O)[C@@H]1C[C@H]1[C@@H](NC(=O)OCc1ccccc1)c1ccccc1 | x | x | -3 | x | x | x
COc1ccc(C(=O)n2c(-c3ccco3)nc3ccccc32)cc1 | -23 | 0.4 | -1 | 54* | 61* | 0.5
CN(C)c1nc2ccc(OCCN3CCCCC3)cc2s1 | -1 | 0.9 | -1 | 4 | 8 | 1
COC(=O)C(C)n1cnc2c(nnn2Cc2ccc(Cl)cc2)c1=O (stereo unspecified) | 3 | 1.3 | 0 | 24 | -26 | 0.8
CCNC(=S)N/N=C/c1cn(Cc2ccc(F)cc2)c2ccccc12 | x | x | -2 | x | x | x
O=C(NCc1ccco1)c1cccc(Nc2nc3ccc(Br)cc3[nH]2)c1 | x | 0.1 | 3 | 34 | 91* | 0.7
CC(C)(C)NC(=O)/C(=C\C=C\c1ccccc1)NC(=O)c1ccc([N+](=O)[O-])cc1 | x | x | -5 | x | x | x
CC(Oc1ccc(Cl)cc1)C(=O)NCCCn1ccnc1 (stereo unspecified) | -5 | 0.1 | 0 | 100* | 89* | 0
CCn1cc(SCC(=O)N2CCOCC2)c2ccccc21 | -1 | 1 | -1 | 59* | 0 | 0.4
CS(=O)(=O)N(CCc1ccccc1)CC(=O)NCc1ccco1 | -4 | 0.9 | -3 | 66* | 12 | 0.3
SMILES | MRP reversal | CYP2C9 activ | MRP1 act | CYP2C19 inh | CYP2C9 inh | CYP2C19 activ
CCn1c(COc2ccccc2)nnc1SCC(=O)c1cccc([N+](=O)[O-])c1 | x | 0.8 | -4 | 30 | 18 | 0.7
CC(C)CC(=O)Nc1ccc2nn(-c3ccccc3)nc2c1 | x | x | 0 | x | x | x
O=C(c1cc2c(s1)CCCC2)N1CCN(S(=O)(=O)c2ccccc2C(F)(F)F)CC1 | x | x | 0 | x | x | x
Cc1cc(C(=O)CSc2nnc(-c3ccncc3)n2-c2ccccc2)c(C)n1C | 2 | 0.7 | -1 | 84* | 34 | 0.2
COc1ccccc1CNC(=O)c1ccc(CS(=O)(=O)c2ccccc2OC)o1 | 5 | 0.5 | -1 | 22 | 52* | 0.8
Cc1nn2c(-c3cccc(NC(=O)CN4CCOCC4)c3)nnc2c2ccccc12 | -4 | x | x | x | x | x
CCCn1nc(C(=O)NC2CCCc3ccccc32)c2ccccc2c1=O (stereo unspecified) | x | x | -2 | x | x | x
CCOC(=O)c1cc2c(s1)-c1c(C)cccc1OC2 | -3 | 0.3 | -3 | 89* | 72* | 0.1
CCc1ccccc1NC(=O)c1cc(-c2cccc(O)c2)on1 | -26 | 4.8* | -1 | 5 | -379 | 1
C#CCOC(=O)Nc1cccn(Cc2c(Cl)cccc2Cl)c1=O | x | 2* | -4 | 65* | -97 | 0.3
CC(=O)CCc1ccc(OCCCCn2cncn2)cc1 | -29 | 0.8 | -2 | 47 | 24 | 0.5
COc1ccc(C(C)(C)C)cc1S(=O)(=O)N1CCC(C(N)=O)CC1 | x | x | 1 | x | x | x
COc1ccc(-n2nc(C(=O)NCC(=O)NCc3ccco3)c3ccccc3c2=O)cc1 | 8 | 0.4 | -3 | 9 | 62* | 0.9
COc1ccccc1CNC(=O)CSc1nc2nc(C)cc(C)n2n1 | 11 | 1.3 | -2 | -7 | -32 | 1.1
CCCCCc1nc2sc3c(c2c(=O)n1NC(=O)c1ccc([N+](=O)[O-])cc1)CC(C)(C)OC3 | x | x | 0 | x | x | x
COc1ccc(Nc2sc(C(=O)Nc3cccc(Cl)c3)c(N)c2C(=O)Nc2ccccc2OC)cc1 | x | x | -2 | x | x | x
O=C(COc1ccccc1)Nc1ccc(-c2nnc(-c3ccco3)o2)cc1 | 21 | 0.8 | -3 | 15 | 18 | 0.9
COC(=O)CCn1nnc(-c2cccs2)n1 | 14 | 1 | 0 | 78* | -2 | 0.2
O=c1c(N2CCCCC2)coc2ccccc12 | -14 | 1.3 | 0 | 15 | -29 | 0.8
CC(NC(=O)NC1CCCCC1)C(c1cccs1)N1CCN(C)CC1 (stereo unspecified) | 6 | 0.9 | -1 | -2 | 11 | 1
Cc1ccc(C(=O)NC2CCCCC2)cc1 | -1 | 1 | -2 | 14 | -5 | 0.9
CCSc1nnc(NC(=O)CCc2ccccc2)s1 | 4 | 0.7 | -1 | 49 | 33 | 0.5
Cc1cc(C)n2nc(SCn3nnc4ccccc4c3=O)nc2n1 | 2 | 0.9 | 0 | 72* | 8 | 0.3
O=C(Cc1cccs1)N1CCCC(c2nc3c(nnn3Cc3ccc(F)cc3)c(=O)[nH]2)C1 (stereo unspecified) | 12 | 0.4 | -1 | 19 | 57* | 0.8
O=C(COc1ccccc1)n1nc(-c2ccc(Cl)cc2)nc1NCc1ccco1 | -26 | 0.4 | -1 | 69* | 55* | 0.3

Assay outcomes from PubChem BioAssay.
